Test results from PubChem BioAssay (Tox21).
Results filed as inconclusive are left out. Where a call stands in place of a potency, no number is given. The source made the active and inactive calls. Calls come from the whole dose curve; as a rule, active = well fitted cell-killing curve with a large enough effect in the repeat runs; inconclusive = weak or mixed curves, or effect the other way; inactive = flat fitted curve, though single readings scatter.

Test: Nuclear factor erythroid 2-related factor 2/antioxidant responsive element (Nrf2/ARE) small molecule agonists: qHTS cell viability counter screen in human keratinocytes (AID 1919968); note: nearly all actives have a fitted effect of over 55% in size
Outline: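 Seed 1,500 KeratinoSens cells per well, then incubate 5 h at 37 C/5% CO2. Add compounds in DMSO and incubate 23 h. Add CellTiter-Fluor, wait 1 h and read fluorescence.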

Compound | Potency
COC(=O)c1cc(Oc2ccc(Cl)cc2Cl)ccc1[N+](=O)[O-] | inactive
CC1CCCC1 | inactive
